A selection: hits, their analogues and other compounds. The true share with any hit is near 9.4%.
HttQ103 aggreg – qHTS Multiplex Assay to Identify Dual Action Probes in a Cell Model of Huntington: Aggregate Formation (GFP); Potency, µM (series often up to 46.1 µM), hits mostly inhibitors; PC12 HttQ103-GFP aggregates, Acumen cytometry, 40 h; 1.1% of 220,000 active; further: nearly all actives have a fitted effect of over 60% in size
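PC12 cells stably carrying ecdysone-inducible HTT exon 1 Q103–GFP were induced with tebufenozide (100 nM final) and treated with library compounds in titration. GFP aggregates in lysates were counted by laser scanning cytometry.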
IMPase cell inh – qHTS Assay for Identifying the Cell-Membrane Permeable IMPase Inhibitors. Inositol monophosphatase 1 (Rattus norvegicus), P97697. CHO-M1 cells, IP1 accumulation, HTRF TR-FRET ratio. inhibition (IP1 accumulation), % at 46.1 µM. 120,000 tested, under 10 active; active means well fitted curve in the direction sought with a large enough effect in the signal ratio, not every such curve was filed as active; inconclusive means small, poorly fitted or top-dose-only effect, or a change in a side signal; inactive means no such curve, though single readings can be large or run the other way; the % refers to the signal ratio;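 further: cells stimulated with carbachol in lithium chloride buffer; higher means more IMPase inhibition seen as more IP1 and lower FRET ratio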
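Carbachol-driven Gq signalling in CHO-M1 cells (2000/well) generates IP1. Compounds that block IMPase raise IP1 and so reduce the FRET signal from Eu-anti-IP1 and d2-IP1 after a 10 min room-temperature lysis.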
IMPase Li cell – qHTS Assay for Identifying the Cell-Membrane Permeable IMPase Inhibitors: Potentiation with Lithium; CHO-M1 cells, IP1 TR-FRET (IP-One), carbachol + lithium; Potency, µM (top dose mostly 59.4 µM), actives largely listed as inhibitors; 0.35% of 210,000 active; AID 1457, 2008;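 further: IP1 builds up when IMPase is blocked and the TR-FRET signal falls; nearly all actives have a fitted effect of over 50% in size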
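Test compounds were applied to CHO-M1 cells previously cultured for 16–30 h at 2000 per well. A small lithium amount accompanied them; after 30 min at 37C, IP1 was quantified by TR-FRET.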
HTT cytoprotect – qHTS Multiplex Assay to Identify Dual Action Probes in a Cell Model of Huntington: Cytoprotection (ATP); PC12 HTT-Q103 induced, cytoprotection, ATP luminescence, 40 h; Potency, µM (titrated, usually from 56.4 µM), actives largely listed as activators; 0.14% of 230,000 active; AID 1471, 2008; further: nearly all actives have a fitted effect of over 45% in size
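PC12 cells with ecdysone-inducible HTT exon 1 Q103-GFP, induced with 100 nM tebufenozide and co-treated with library compounds in a dose series (1536-well, 1500 cells/well). Cytoprotection read as ATP content by ATPlite luminescence.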
HPGD inh – qHTS Assay for Inhibitors of HPGD (15-Hydroxyprostaglandin Dehydrogenase) | 15-hydroxyprostaglandin dehydrogenase [NAD(+)] (Homo sapiens), P15428 | purified HPGD, NADH fluorescence kinetic, PGE2 substrate | Potency, µM, hits mostly inhibitors | 4.3% of 150,000 active; active means well fitted inhibition curve with a large enough effect, not every such curve was filed as active; inconclusive means small, poorly fitted or top-dose-only effect, or another doubt; inactive means no such curve, though single readings can be large or run the other way
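NADH formation kinetics: reaction with 30 uM PGE2 and 1 mM NAD+ (final), 20 nM enzyme, Tris-HCl pH 8 with Tween 20, after 15 min compound preincubation at room temperature. Fluorescence change, last versus first of five reads.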
ALDH1A1 block – qHTS Assay for Inhibitors of Aldehyde Dehydrogenase 1 (ALDH1A1); Aldehyde dehydrogenase 1A1 (Homo sapiens), P00352; 7.3% of 220,000 active; Purified ALDH1A1, NADH fluorescence, propionaldehyde substrate; Potency, µM (doses to about 75.3 µM), actives largely listed as inhibitors; AID 1030, 2008; active means well fitted inhibition curve with a large enough effect, not every such curve was filed as active; inconclusive means small, poorly fitted or top-dose-only effect, or another doubt; inactive means no such curve, though single readings can be large or run the other way
Target sequence (P00352 whole entry, looked up): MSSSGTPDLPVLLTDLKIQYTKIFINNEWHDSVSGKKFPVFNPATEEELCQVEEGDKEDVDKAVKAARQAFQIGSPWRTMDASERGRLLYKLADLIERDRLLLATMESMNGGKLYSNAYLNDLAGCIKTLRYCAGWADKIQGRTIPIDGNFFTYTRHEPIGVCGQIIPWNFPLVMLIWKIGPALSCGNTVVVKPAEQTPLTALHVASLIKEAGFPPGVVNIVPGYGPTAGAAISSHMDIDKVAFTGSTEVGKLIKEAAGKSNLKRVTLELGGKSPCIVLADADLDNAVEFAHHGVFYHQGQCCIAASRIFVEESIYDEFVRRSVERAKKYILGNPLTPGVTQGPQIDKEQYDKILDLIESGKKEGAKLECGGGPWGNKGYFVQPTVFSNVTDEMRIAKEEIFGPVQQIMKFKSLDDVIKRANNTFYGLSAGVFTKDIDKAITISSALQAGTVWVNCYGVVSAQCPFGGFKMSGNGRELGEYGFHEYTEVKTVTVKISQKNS
A number is an active result; i = inactive; ? = inconclusive; nt = no result given; [ ] = another dose, or the depositor's remark. Unless noted, the call rests on the fitted dose curve; in most records, active means well fitted curve in the direction sought with a large enough effect; inconclusive means small, poorly fitted or top-dose-only effect, or another doubt; inactive means no such curve, though single readings can be large; an effect the other way counts as inactive or inconclusive.

SMILES	HttQ103 aggreg	IMPase cell inh	IMPase Li cell	HTT cytoprotect	HPGD inh	ALDH1A1 block
COc1cc(/C=C/c2ccccc2)oc(=O)c1	nt	nt	i	i	?	?
O=C(O)c1cc(N/N=C/c2ccc(N3CCOCC3)s2)ccc1Cl	i	nt	i	i[10 µM]	?	2.82µM
CCOC(=O)/C(=C\c1cccc(O)c1)c1nc2sc(C)c(C)c2c(=O)[nH]1	i	nt	i	i[10 µM]	7.94µM	7.94µM
CN(C)C(=O)CNc1n[nH]c(=S)[nH]c1=O	i[9.22 µM]	nt	nt	i[10 µM]	nt	i
CCc1cccc(NC(=O)Cn2c(=O)n(CCc3ccc(OC)c(OC)c3)c(=O)c3ccccc32)c1	nt	i	nt	nt	nt	nt
COc1ccc(Br)c(C(=O)NCCC(C)C)c1	i	nt	i	nt	13µM	i
CC1CCc2sc(C(=O)OCC(=O)NC(C)C)cc2C1 (stereo not drawn)	i	nt	i	i	nt	i
CN(C)/C=C1/C=C(c2ccccc2)OC1=O	i[9.22 µM]	i	i	i	i	?
CCOC(=O)C1=C(C)NC(=O)NC1c1cccs1 (stereo not drawn)	i[9.22 µM]	nt	i	i[10 µM]	nt	i
O=S(=O)(Nc1nc2ccccc2nc1N1CCN(c2ccccn2)CC1)c1ccc(Cl)cc1	i	i	i	i[0.074 µM]	i	11µM
COCc1cc(C)nc(SCC[N+](C)(C)CC(=O)c2ccc(Br)cc2)c1C#N	i	nt	i	i	nt	7.94µM
COc1ncc2nc(-c3ccc(F)cc3)c(=O)n(CCc3ccccc3)c2n1	nt	nt	14µM	i	nt	i
Cc1ccc(S(=O)(=O)c2nc(C)oc2N2CCOCC2)cc1	i[9.22 µM]	nt	i	i[10 µM]	nt	i
Nc1cc(OC(=O)c2ccco2)nn1S(=O)(=O)c1ccc(F)cc1	i	i	nt	i	nt	14.1µM
CCOC(=O)/C(C(=O)Nc1ccc(Br)cc1)=C1/NC(C)(C)Cc2ccccc21	i	nt	i	i[10 µM]	i	?
O=C(NN1C(=O)/C(=C/C=C/c2ccccc2)SC1=S)c1ccncc1	i	nt	i	?	nt	4.47µM
O=C(CN1C(=O)C2CCCCC2C1=O)Nc1nc(-c2ccccn2)cs1 (stereo not drawn)	11µM	i	i	i	28µM	22µM
CCCn1c(-c2ccc(F)cc2)nc2c(NCCCN(CCO)CCO)nc(C)nc21	nt	nt	i	i	?	?
COc1ccc(-c2nc3cnc(OC)nc3n(-c3ccc(OC)cc3)c2=O)cc1	nt	nt	i	i	nt	?
Cc1ccc(C(=O)COC(=O)c2cn3ccccc3n2)cc1	i	nt	i	i	nt	i
O=C(CCl)Nc1ccc2c(c1)OCO2	?	nt	i	i	nt	1.6µM
CCCCOc1cccc(NC(=O)c2cccc(C(=O)Nc3cccc(OCCCC)c3)c2)c1	nt	i	nt	nt	nt	nt
Cc1ccccc1NC(=O)CSc1nnc(-c2ccco2)c(-c2ccco2)n1	?	i	i	i	8.91µM	1.26µM
CCN1C(=O)c2cccc3c(S(=O)(=O)Nc4ccccc4)ccc1c23	i	i	i	i	i	1µM
C[C@@H](C1[C@@H](O)CC2C3C=CC4C[C@@H](O)CC[C@]4(C)[C@H]3CC[C@@]21C)[C@@H]1CCCCN1 (stereo partly drawn)	nt	nt	i	i	i	i
SMILES	HttQ103 aggreg	IMPase cell inh	IMPase Li cell	HTT cytoprotect	HPGD inh	ALDH1A1 block
COc1ccc(OCC(=O)Nc2cc(-c3nn(C)c(=O)c4ccccc34)ccc2OC)cc1	i	i	7.9µM	i	?	?
O=C(O)c1ccc(N=Cc2nc(-c3ccco3)oc2O)cc1	i	nt	i	i	nt	i
Cc1ccc(S(=O)(=O)/N=C2/NC(=O)/C(=C/c3cccnc3)S2)cc1	i	i	i	i	20µM	i
C=C1C2CC[C@@]3(C)C(c4ccoc4)OC(=O)C[C@@]13OC1CC(=O)C(C)(C)C(C(O)C(=O)OC)[C@]12C (stereo partly drawn)	nt	nt	i	i	i	i
Cc1ccc(S(=O)(=O)NNC(=O)C2CCN(Cc3ccccc3)CC2)cc1	i	i	i	i[10 µM]	i	i
NC(N)=N/N=C\c1ccc(C2CCNCC2)cc1	nt	nt	i	i[10 µM]	i	i[13.5 µM]
Cc1ccc(NC(=O)COC(=O)c2ccc([N+](=O)[O-])o2)cc1S(=O)(=O)N1CCCCC1	i	nt	i	i	nt	25.1µM

Screening data (PubChem BioAssay)
